Results filed as inconclusive are left out. Activity calls are given as the source filed them. Unless noted, the call rests on the fitted dose curve; in most records, active means well fitted curve in the direction sought with a large enough effect in the repeat runs; inconclusive means weak or mixed curves; inactive means no such curve, though single readings can be large; an effect the other way counts as inactive or inconclusive.
Legend:
[1] = qHTS assay to identify small molecule agonists of the RXR signaling pathway - cell viability counter screen (AID 1159529); further: nearly all actives have a fitted effect of over 50% in size; further: potency means the concentration at half of the fitted maximal effect;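 on activity change, negative = cytotoxicity: HEK 293T cells carrying an RXR-alpha UAS beta-lactamase reporter; series mostly up to about 77 µM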
Procedure, shortened: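 RXR-alpha-UAS-bla HEK 293T cells in medium with 2% charcoal-stripped FBS were preincubated 5 hr, then exposed to compounds for 16 hr at 37 C. Viability was read as CellTiter-Glo luminescence after 30 min at room temperature.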

[2] = qHTS assay to identify small molecule antagonists of the retinoid acid receptor (RAR) signaling pathway - cell viability counter screen (AID 1159551); further: nearly all actives have a fitted effect of over 35% in size
Procedure, shortened: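 Retinol-stimulated (1 uM final) C3RL4 cells, compound 6 h, 37 C; readout CellTiter-Glo luminescence (ATP) after 30 min RT incubation.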

[3] = qHTS assay to identify small molecule antagonists of the estrogen related receptor (ERR) signaling pathway from Tox21 library - cell viability counter screen (AID 1224834); further: nearly all actives have a fitted effect of over 30% in size; further: potency means the concentration at half of the fitted maximal effect
Procedure, shortened: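 After 17.5 h of compound exposure at 37 C, ERR cells are incubated with CellTiter-Fluor for 30 min and fluorescence intensity serves as the viability measure.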

[4] = target: Luciferin 4-monooxygenase (Photinus pyralis) (UniProt P08659); experiment: qHTS assay to identify small molecule inhibitors of firefly luciferase (AID 1224835); further: nearly all actives have a fitted effect of over 25% in size; further: potency means the concentration at half of the fitted maximal effect; on activity change, negative = inhibition: series mostly up to about 120 µM
Chain of Luciferin 4-monooxygenase (Photinus pyralis) (P08659 whole entry, looked up): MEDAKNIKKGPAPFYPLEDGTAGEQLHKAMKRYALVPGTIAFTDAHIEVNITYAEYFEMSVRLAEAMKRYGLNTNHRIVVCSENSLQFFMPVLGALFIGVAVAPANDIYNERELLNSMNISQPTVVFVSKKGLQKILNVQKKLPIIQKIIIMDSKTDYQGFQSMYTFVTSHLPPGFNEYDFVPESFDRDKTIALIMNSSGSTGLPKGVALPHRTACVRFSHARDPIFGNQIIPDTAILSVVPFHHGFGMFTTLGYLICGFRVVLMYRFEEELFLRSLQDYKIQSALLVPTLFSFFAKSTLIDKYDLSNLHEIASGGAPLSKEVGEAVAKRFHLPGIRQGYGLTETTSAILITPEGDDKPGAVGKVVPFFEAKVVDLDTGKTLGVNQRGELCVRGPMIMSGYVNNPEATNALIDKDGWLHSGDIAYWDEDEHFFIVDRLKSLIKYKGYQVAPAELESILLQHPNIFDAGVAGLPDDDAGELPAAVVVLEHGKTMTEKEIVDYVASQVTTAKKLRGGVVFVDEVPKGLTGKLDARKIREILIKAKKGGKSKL
Procedure, shortened: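 Biochemical qHTS: compounds run as interplate titrations against purified firefly enzyme, with D-luciferin and ATP each at its KM concentration. Light output recorded by CCD imaging.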

[5] = qHTS assay to identify small molecule agonists of the constitutive androstane receptor (CAR) signaling pathway - cell viability counter screen (AID 1224836); further: series mostly up to about 92 µM; nearly all actives have a fitted effect of over 45% in size
Procedure, shortened: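 HepG2 cells stably carrying hCAR and a CYP2B6-2.2kb reporter were plated 4 h, then given compounds at 15 concentrations plus PK11195 (final 0.75 uM). After 23 h at 37 C, viability was read by CellTiter-Fluor fluorescence.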

[6] = qHTS assay to identify small molecule antagonists of the constitutive androstane receptor (CAR) signaling pathway - cell viability counter screen (AID 1224837); further: series mostly up to about 92 µM; nearly all actives have a fitted effect of over 45% in size
Procedure, shortened: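 Counter screen run in HepG2-CYP2B6-hCAR cells: 4 hr settle, compound titration (15 concentrations) with 50 nM CITCO, 23 hr at 37 C/5% CO2, CellTiter-Fluor fluorescence.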

[7] = qHTS assay to identify small molecule antagonists of the estrogen related receptor signaling pathway with the pleiotropic PPARgamma coactivator (PGC) from Tox21 10K library - cell viability counter screen (AID 1224840; active means well fitted cell-killing curve with a large enough effect in the repeat runs, not every such curve was filed as active; further: nearly all actives have a fitted effect of over 40% in size)
Procedure, shortened: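 Following seeding of 2,000 PGC/ERR cells/well and 6 hours' incubation, test compounds were delivered in DMSO. The plates then sat 17.5 hours at 37 C before a fluorogenic live-cell protease reagent (CellTiter-Fluor) was read after 30 min.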

[8] = qHTS assay to identify small molecule antagonists of the estrogen related receptor signaling pathway with the pleiotropic PPARgamma coactivator (PGC) from Tox21 10K library (AID 1224841; call rule not given here; further: series mostly up to about 92 µM; actives are mostly falling curves and most rising ones were filed inactive; nearly all actives have a fitted effect of over 50% in size)
Procedure, shortened: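 qHTS antagonist format: PGC/ERR cells, 2k/well, compound in DMSO by pin transfer after 6 h attachment, 18 h treatment at 37 C, One-Glo luminescence read at 30 min.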

[9] = qHTS assay to identify small molecule agonists of the estrogen related receptor signaling pathway with the pleiotropic PPARgamma coactivator (PGC) from Tox21 10K library (AID 1224842); further: nearly all actives have a fitted effect of over 15% in size; further: potency means the concentration at half of the fitted maximal effect
Procedure, shortened: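 PGC/ERR reporter cell line, 2,000 cells per well, incubated 6 h at 37 C before 23 nL compound in DMSO was added. After 18 h at 37 C, One-Glo luminescence read following 30 min at room temperature.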

[10] = qHTS assay to identify small molecule antagonists of the retinoic acid receptor (RAR) signaling pathway (AID 1159552; further: nearly all actives have a fitted effect of over 50% in size)
Procedure, shortened: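 RARE-luc C3RL4 cells; cpds + 1 uM (final) retinol, 6 hr, 37 C/5% CO2; luciferase reagent, 30 min RT, luminescence readout. Inhibitors of retinol-driven signal scored.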

[11] = qHTS assay to identify small molecule agonists of the retinoic acid receptor (RAR) signaling pathway (AID 1159553); further: potency means the concentration at half of the fitted maximal effect
Procedure, shortened: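 Reporter readout comes from luciferase under RARE control in C3RL4 cells; compound exposure lasts 6 hr at 37 C in 5% CO2, and luminescence is recorded following a 30 min room-temperature incubation with reagent.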

[12] = target: Nuclear receptor subfamily 1 group I member 3 (Homo sapiens) (UniProt Q14994); experiment: qHTS assay to identify small molecule antagonists of the constitutive androstane receptor (CAR) signaling pathway (AID 1224838); further: nearly all actives have a fitted effect of over 40% in size
Chain of Nuclear receptor subfamily 1 group I member 3 (Homo sapiens) (Q14994 whole entry, looked up): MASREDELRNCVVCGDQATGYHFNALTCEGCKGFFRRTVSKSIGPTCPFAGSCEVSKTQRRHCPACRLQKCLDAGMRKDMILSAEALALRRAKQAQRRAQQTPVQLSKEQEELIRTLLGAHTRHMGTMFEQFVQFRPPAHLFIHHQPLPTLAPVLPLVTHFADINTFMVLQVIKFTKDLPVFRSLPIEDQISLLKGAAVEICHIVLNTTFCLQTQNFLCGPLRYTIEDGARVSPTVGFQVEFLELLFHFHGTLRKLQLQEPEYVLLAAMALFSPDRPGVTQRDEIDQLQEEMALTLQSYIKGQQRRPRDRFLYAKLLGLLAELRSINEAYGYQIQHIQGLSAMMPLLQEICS
Procedure, shortened: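 Cell line: HepG2 double-stable for hCAR and CYP2B6-2.2kb reporter. Agonist: CITCO, 50 nM final. Compounds: 15 concentrations, 24 h, 37 C. Detection: ONE-Glo luminescence.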

[13] = target: Nuclear receptor subfamily 1 group I member 3 (Homo sapiens) (UniProt Q14994); experiment: qHTS assay to identify small molecule agonists of the constitutive androstane receptor (CAR) signaling pathway (AID 1224839); further: nearly all actives have a fitted effect of over 15% in size; further: potency means the concentration at half of the fitted maximal effect;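 on activation: HepG2 cells stably carrying human CAR and a CYP2B6 luciferase reporter; series mostly up to about 92 µM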
Procedure, shortened: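 HepG2 cells stably expressing hCAR and a CYP2B6-2.2kb luciferase reporter were treated with compounds at 15 concentrations plus 0.75 uM PK11195 (final) for 24 h at 37 C; luminescence was read after ONE-Glo addition.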
On the % scale 0 is the no-effect control and ±100 the full control effect.

CC/C=C/CCO
inactive: Potency [1] | outcome [2] | Potency [3] | Potency [4] | Potency [5] | Potency [6] | Potency [7] | Potency [8] | Potency [9]

CCCCCCCCCCCCSC#N
inactive: Potency [1] | outcome [2] | Potency [3] | Potency [4] | Potency [5] | Potency [6] | Potency [7] | Potency [8] | Potency [9]

CC1=C(C)C(=O)C(C(CCCCCC(=O)O)c2ccccc2)=C(C)C1=O (stereo unspecified)
inactive: Potency [1] | outcome [10] | Potency [11] | Potency [3] | Potency [4] | Potency [5] | Potency [6] | Potency [7]

CC(C)=CCC[C@H](C)CCO
inactive: Potency [1] | outcome [10] | Potency [11] | Potency [3] | Potency [4] | Potency [5] | Potency [6] | Potency [7]

C=C[Si](OCC)(OCC)OCC
inactive: Potency [1] | outcome [2] | Potency [3] | Potency [5] | Potency [6] | Potency [7]

CNc1ccccc1
inactive: Potency [1] | outcome [2] | Potency [3] | Potency [4] | Potency [5] | Potency [6] | Potency [7] | Potency [8] | Potency [9]

Cc1c(-c2cccnc2)c2ccccc2n1CCCCC(=O)O
active: Potency [11] 43.3 µM | Potency [4] 39.9 µM
inactive: Potency [1] | outcome [10] | Potency [3] | Potency [5] | Potency [6] | Potency [12] | Potency [7]

Cc1ccc(NC(=O)c2ccc(CN3CCN(C)CC3)cc2)cc1Nc1nccc(-c2cccnc2)n1
inactive: Potency [1] | outcome [2] | Potency [7]
active: Potency [3] 23.7 µM | Potency [13] 13.3 µM

CC(C)(C)c1ccc(CCC=O)cc1
inactive: Potency [1] | outcome [10] | Potency [11] | Potency [3] | Potency [5] | Potency [6] | Potency [12] | Potency [7]

CCOC(C)OCC
inactive: Potency [1] | outcome [10] | Potency [11] | Potency [3] | Potency [4] | Potency [5] | Potency [6] | Potency [7]

CCCCCCCCCCCC(=O)OCC
inactive: Potency [1] | outcome [10] | Potency [11] | Potency [3] | Potency [4] | Potency [5] | Potency [6] | Potency [7]

CCCc1nc(C)c2c(=O)[nH]c(-c3cc(S(=O)(=O)N4CCN(CC)CC4)ccc3OCC)nn12
inactive: Potency [1] | outcome [10] | Potency [11] | Potency [3] | Potency [4] | Potency [5] | Potency [6] | Potency [12] | Potency [13] | Potency [7]

CCOC(=O)CC(O)(CC(=O)OCC)C(=O)OCC
inactive: Potency [1] | outcome [10] | Potency [11] | Potency [3] | Potency [4] | Potency [5] | Potency [6] | Potency [7]

COc1ccc(/C=C/c2cc(OC)cc(=O)o2)cc1
inactive: Potency [1] | outcome [10] | Potency [5] | Potency [6] | Potency [12] | Potency [7]
active: Potency [11] 2.79 µM | Potency [4] 5.15 µM | Potency [13] 6.26 µM | Potency [9] 7.88 µM

Sc1nc(S)nc(S)n1
inactive: Potency [1] | outcome [2] | Potency [3] | Potency [5] | Potency [6] | Potency [7] | Potency [8] | Potency [9]

C[C@H](N)C(=O)N[C@@H](C)C(=O)NC1[C@H]2CN(c3nc4c(cc3F)c(=O)c(C(=O)O)cn4-c3ccc(F)cc3F)C[C@@H]12 (stereo partly specified)
inactive: Potency [1] | outcome [10] | Potency [3] | Potency [4] | Potency [5] | Potency [6] | Potency [12] | Potency [7] | Potency [8]

NC(=O)c1ccccc1C(N)=O
inactive: outcome [2] | Potency [3] | Potency [5] | Potency [6] | Potency [9]
active: Potency [1] 34.8 µM

CCOc1ccc(NC(C)=O)cc1N
inactive: Potency [1] | outcome [10] | Potency [3] | Potency [4] | Potency [5] | Potency [6] | Potency [12] | Potency [7] | Potency [9]

Clc1nc2ccccc2nc1Cl
inactive: Potency [1] | Potency [11] | Potency [3] | Potency [4] | Potency [5] | Potency [6] | Potency [7]

OCC(O)c1ccccc1 (stereo unspecified)
inactive: Potency [1] | outcome [10] | Potency [11] | Potency [3] | Potency [4] | Potency [5] | Potency [6] | Potency [7]

O=C(O)c1cccc(C(=O)O)c1C(=O)O
inactive: outcome [10] | Potency [11] | Potency [3] | Potency [4] | Potency [5] | Potency [6] | Potency [12] | Potency [7]
active: Potency [1] 24.8 µM

CCOc1ccc2c(c1)C(C)CC(C)(C)N2 (stereo unspecified)
inactive: Potency [1] | outcome [10] | Potency [3] | Potency [5] | Potency [6] | Potency [12] | Potency [7]
active: Potency [11] 54.5 µM | Potency [4] 31.7 µM

CCCCOc1ccc(N)cc1
inactive: Potency [1] | outcome [10] | Potency [3] | Potency [5] | Potency [6] | Potency [12] | Potency [7]

OCCOc1cccc(OCCO)c1
inactive: Potency [1] | outcome [10] | Potency [3] | Potency [4] | Potency [5] | Potency [6] | Potency [12] | Potency [7] | Potency [8] | Potency [9]

C/C(=C\C(C)CC(C)CC(C)C)C1CC(=O)OC1=O (stereo unspecified)
active: Potency [4] 89.4 µM
inactive: Potency [1] | outcome [2] | Potency [3] | Potency [5] | Potency [6] | Potency [7]

Nc1ccc(C(=O)Oc2ccccc2)c(O)c1
active: Potency [11] 3.35 µM | Potency [4] 13.8 µM | Potency [9] 13.3 µM
inactive: Potency [1] | outcome [10] | Potency [3] | Potency [5] | Potency [6] | Potency [12] | Potency [7]

C[C@H]1C[C@H]2[C@@H]3CCC4=CC(=O)C=C[C@]4(C)[C@@]3(F)[C@@H](O)C[C@]2(C)[C@@]1(O)C(=O)COP(=O)(O)O
inactive: Potency [1] | outcome [2] | Potency [3] | Potency [4] | Potency [5] | Potency [6] | Potency [7]

COc1cccc([C@H](O)C2CCN(CCc3ccc(F)cc3)CC2)c1OC
inactive: outcome [2] | outcome [10] | Potency [11] | Potency [3] | Potency [4] | Potency [5] | Potency [6] | Potency [7]

NCCOCCOCCN
inactive: outcome [2] | Potency [3] | Potency [4] | Potency [5] | Potency [6] | Potency [13] | Potency [7] | Potency [9]

Oc1ccc(CCNCCCCCCNCCc2ccccc2)cc1O
inactive: outcome [2] | outcome [10] | Potency [11] | Potency [4] | Potency [5] | Potency [6] | Potency [12] | Potency [13] | Potency [7] | Potency [9]

Cc1cc(SC2=C(O)C[C@@](CCc3ccc(N)cc3)(C(C)C)OC2=O)c(C(C)(C)C)cc1CO
inactive: Potency [1] | Potency [3] | Potency [4] | Potency [5] | Potency [6] | Potency [7] | Potency [8] | Potency [9]

O=C(O)c1ccc2c(c1)nc(C(=O)NC1CCN(C3CC3)CC1)n2Cc1cc(-c2ccc(Cl)s2)on1
inactive: activity change, negative = cytotoxicity [2] 0.727% [at 19 µM] | viability change, negative = cytotoxic [3] -4.05% [at 19 µM] | activity change, negative = inhibition [4] -1.8% [at 23.6 µM] | viability change, negative = cytotoxic [5] 0.0204% [at 19 µM] | activity change, negative = cytotoxicity [6] 10.8% [at 19 µM] | activity, negative = inhibition [12] 19.9% [at 19 µM] | activation [13] -1.53% [at 19 µM] | viability change, negative = cytotoxic [7] -11.5% [at 19 µM]

COC(=O)C(C)(C)C
inactive: outcome [2] | outcome [10] | Potency [11] | Potency [4] | Potency [5] | Potency [6] | Potency [12] | Potency [13] | Potency [7] | Potency [9]

Clc1cc(Cl)c2c(c1)N=C1CCCCCN1C2
inactive: outcome [2] | outcome [10] | Potency [3] | Potency [5] | Potency [6] | Potency [12] | Potency [7] | Potency [9]
